# Laboratory results: ChEMBL document CHEMBL2218924, “A broad activity screen in support of a chemogenomic map for kinase signalling research and drug discovery” (Biochem J, 2013)
# Assays:
# [1] = molecular target: Homeodomain-interacting protein kinase 3 (Homo sapiens) (UniProt Q9H422); conditions: at 10 µM
# [2] = molecular target: T1, Serine/threonine-protein kinase haspin (Homo sapiens) (UniProt Q8TF76); conditions: at 1 µM
# T1 sequence (whole entry): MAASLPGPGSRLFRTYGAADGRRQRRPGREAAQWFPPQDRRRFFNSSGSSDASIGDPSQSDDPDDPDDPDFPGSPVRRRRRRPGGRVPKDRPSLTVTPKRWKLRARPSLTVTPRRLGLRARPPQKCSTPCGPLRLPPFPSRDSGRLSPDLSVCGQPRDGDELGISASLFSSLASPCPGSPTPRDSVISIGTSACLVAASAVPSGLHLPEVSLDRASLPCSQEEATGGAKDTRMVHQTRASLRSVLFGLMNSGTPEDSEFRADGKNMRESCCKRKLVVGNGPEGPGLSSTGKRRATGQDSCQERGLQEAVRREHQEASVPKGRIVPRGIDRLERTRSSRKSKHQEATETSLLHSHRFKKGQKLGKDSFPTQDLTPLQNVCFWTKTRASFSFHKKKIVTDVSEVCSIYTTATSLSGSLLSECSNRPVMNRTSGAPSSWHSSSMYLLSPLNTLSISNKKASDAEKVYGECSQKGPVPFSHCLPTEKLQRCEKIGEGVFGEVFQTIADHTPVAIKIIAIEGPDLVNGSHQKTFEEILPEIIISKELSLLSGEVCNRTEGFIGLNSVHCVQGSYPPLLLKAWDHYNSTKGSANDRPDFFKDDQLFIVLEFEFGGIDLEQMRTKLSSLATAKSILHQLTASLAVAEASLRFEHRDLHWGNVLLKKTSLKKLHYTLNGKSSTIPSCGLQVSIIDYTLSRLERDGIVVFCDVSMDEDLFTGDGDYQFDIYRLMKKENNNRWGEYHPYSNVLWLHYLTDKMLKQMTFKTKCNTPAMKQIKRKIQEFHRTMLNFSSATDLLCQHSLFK
# [3] = molecular target: T1, Serine/threonine-protein kinase haspin (Homo sapiens); conditions: at 10 µM
# [4] = molecular target: Tyrosine-protein kinase HCK (Homo sapiens) (UniProt P08631); conditions: at 1 µM
# Chain of Tyrosine-protein kinase HCK (Homo sapiens) (P08631 2-526 limits assumed): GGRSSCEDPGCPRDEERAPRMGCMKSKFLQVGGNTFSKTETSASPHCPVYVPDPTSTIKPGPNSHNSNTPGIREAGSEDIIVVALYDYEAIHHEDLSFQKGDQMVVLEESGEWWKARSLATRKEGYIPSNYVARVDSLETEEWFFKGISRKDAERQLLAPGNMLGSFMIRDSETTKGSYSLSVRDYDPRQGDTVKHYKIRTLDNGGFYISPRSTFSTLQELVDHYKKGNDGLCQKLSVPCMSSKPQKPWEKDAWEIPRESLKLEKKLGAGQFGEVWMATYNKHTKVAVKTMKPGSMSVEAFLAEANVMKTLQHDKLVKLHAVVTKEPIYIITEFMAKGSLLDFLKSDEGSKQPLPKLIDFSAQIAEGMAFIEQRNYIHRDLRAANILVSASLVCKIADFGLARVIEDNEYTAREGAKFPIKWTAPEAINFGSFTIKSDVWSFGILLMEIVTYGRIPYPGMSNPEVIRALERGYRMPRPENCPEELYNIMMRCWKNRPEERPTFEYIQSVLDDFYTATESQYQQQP
# [5] = molecular target: Tyrosine-protein kinase HCK (Homo sapiens) (UniProt P08631); conditions: at 10 µM
# [6] = molecular target: Tyrosine-protein kinase HCK (Homo sapiens) (UniProt P08631); conditions: at 1 µM; remark: listed apart in the source
# [7] = molecular target: Tyrosine-protein kinase HCK (Homo sapiens) (UniProt P08631); conditions: at 10 µM; remark: listed apart in the source
# [8] = molecular target: Insulin-like growth factor 1 receptor (Homo sapiens) (UniProt P08069); conditions: at 1 µM
# Chain of Insulin-like growth factor 1 receptor (Homo sapiens) (P08069 31-736 limits assumed): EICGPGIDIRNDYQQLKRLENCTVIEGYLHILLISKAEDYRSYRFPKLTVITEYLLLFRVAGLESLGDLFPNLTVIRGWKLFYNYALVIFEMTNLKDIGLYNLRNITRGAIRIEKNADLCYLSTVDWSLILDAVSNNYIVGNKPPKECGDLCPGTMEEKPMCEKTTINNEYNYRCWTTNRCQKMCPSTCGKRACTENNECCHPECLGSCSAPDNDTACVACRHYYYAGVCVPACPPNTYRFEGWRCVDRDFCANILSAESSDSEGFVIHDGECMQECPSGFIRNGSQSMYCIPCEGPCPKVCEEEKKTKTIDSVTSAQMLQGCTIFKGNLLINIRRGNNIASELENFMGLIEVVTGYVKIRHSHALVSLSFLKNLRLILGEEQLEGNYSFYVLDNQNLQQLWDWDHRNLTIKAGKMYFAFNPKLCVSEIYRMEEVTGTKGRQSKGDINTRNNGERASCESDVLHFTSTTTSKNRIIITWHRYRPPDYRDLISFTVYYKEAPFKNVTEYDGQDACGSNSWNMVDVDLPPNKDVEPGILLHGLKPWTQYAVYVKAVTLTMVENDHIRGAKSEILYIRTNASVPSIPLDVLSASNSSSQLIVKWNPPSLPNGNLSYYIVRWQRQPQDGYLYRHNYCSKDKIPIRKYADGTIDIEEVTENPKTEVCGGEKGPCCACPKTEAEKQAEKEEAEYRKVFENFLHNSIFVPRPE
# Chain of Insulin-like growth factor 1 receptor (Homo sapiens) (P08069 741-1367 limits assumed): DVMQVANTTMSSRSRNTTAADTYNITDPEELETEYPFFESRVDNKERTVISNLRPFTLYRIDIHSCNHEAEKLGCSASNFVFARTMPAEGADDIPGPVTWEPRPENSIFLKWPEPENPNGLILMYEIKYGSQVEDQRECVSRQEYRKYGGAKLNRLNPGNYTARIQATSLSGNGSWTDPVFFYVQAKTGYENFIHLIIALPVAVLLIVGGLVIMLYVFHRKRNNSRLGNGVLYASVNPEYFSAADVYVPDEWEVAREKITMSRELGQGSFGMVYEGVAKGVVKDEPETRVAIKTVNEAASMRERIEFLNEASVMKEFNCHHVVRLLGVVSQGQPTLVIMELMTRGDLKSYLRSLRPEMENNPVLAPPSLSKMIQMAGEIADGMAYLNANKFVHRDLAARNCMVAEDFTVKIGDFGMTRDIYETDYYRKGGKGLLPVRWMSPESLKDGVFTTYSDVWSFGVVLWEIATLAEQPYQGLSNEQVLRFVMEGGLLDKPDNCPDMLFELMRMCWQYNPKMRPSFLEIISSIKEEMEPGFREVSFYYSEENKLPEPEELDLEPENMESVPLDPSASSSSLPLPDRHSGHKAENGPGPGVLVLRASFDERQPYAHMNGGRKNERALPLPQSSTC
# [9] = molecular target: Insulin-like growth factor 1 receptor (Homo sapiens) (UniProt P08069); conditions: at 10 µM
# [10] = molecular target: T2, Protein kinase C zeta type (Homo sapiens) (UniProt Q05513); conditions: at 10 µM
# T2 sequence (whole entry): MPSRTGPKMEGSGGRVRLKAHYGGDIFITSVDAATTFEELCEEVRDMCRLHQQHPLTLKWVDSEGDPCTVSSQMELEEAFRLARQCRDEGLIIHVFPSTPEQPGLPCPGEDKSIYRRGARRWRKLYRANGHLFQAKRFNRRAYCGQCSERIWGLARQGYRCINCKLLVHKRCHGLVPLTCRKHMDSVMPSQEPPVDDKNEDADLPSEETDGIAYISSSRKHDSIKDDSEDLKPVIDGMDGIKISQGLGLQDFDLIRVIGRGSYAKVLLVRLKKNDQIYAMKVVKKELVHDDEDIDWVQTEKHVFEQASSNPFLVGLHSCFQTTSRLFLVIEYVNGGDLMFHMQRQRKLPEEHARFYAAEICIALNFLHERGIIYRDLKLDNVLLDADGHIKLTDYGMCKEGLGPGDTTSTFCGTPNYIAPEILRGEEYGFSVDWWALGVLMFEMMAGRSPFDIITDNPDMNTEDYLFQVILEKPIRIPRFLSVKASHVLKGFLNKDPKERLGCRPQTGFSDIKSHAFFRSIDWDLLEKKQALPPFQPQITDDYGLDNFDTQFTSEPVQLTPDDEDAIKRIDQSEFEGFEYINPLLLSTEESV
# [11] = molecular target: Protein kinase C eta type (Homo sapiens) (UniProt P24723); conditions: at 1 µM
# Chain of Protein kinase C eta type (Homo sapiens) (P24723 whole entry): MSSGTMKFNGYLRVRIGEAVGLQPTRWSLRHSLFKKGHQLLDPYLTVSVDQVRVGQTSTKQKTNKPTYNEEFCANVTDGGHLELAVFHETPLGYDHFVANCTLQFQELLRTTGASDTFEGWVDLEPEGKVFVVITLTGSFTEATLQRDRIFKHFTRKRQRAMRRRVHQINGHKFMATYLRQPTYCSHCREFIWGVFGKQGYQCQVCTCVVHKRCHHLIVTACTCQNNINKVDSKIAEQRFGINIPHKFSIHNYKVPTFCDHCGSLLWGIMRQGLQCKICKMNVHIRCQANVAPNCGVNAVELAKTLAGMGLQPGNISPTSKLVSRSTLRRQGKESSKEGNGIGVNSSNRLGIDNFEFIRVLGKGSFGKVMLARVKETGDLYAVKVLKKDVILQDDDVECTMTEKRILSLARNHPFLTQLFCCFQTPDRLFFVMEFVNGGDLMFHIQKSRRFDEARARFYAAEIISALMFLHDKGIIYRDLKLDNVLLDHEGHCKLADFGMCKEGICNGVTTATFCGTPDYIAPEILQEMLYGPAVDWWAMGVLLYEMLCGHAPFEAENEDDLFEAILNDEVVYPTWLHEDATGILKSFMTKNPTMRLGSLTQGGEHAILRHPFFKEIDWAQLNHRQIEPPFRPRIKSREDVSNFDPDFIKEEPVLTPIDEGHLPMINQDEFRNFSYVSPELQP
# [12] = molecular target: Protein kinase C eta type (Homo sapiens) (UniProt P24723); conditions: at 10 µM
# [13] = molecular target: Protein kinase C theta type (Homo sapiens) (UniProt Q04759); conditions: at 1 µM
# Chain of Protein kinase C theta type (Homo sapiens) (Q04759 whole entry, looked up): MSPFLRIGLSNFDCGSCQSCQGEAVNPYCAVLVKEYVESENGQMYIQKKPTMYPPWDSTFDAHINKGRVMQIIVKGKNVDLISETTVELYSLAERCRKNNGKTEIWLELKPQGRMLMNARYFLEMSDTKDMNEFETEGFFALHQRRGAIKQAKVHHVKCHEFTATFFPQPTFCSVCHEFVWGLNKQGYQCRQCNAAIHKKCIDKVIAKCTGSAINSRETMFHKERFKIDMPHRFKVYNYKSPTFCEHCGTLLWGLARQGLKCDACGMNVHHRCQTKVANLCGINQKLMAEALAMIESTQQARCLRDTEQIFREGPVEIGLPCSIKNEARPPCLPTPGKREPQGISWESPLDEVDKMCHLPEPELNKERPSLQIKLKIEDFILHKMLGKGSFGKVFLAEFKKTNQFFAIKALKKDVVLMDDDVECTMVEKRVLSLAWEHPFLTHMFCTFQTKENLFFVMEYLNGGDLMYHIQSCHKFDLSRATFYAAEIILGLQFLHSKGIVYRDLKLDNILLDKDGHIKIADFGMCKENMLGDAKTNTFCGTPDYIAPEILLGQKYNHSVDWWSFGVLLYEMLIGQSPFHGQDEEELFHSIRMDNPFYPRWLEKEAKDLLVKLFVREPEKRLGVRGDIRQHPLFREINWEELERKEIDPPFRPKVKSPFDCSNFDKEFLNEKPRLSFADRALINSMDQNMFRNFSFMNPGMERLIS
# [14] = molecular target: Protein kinase C theta type (Homo sapiens) (UniProt Q04759); conditions: at 10 µM
# [15] = molecular target: T3, Protein kinase C iota type (Homo sapiens) (UniProt P41743); conditions: at 1 µM
# T3 sequence (whole entry): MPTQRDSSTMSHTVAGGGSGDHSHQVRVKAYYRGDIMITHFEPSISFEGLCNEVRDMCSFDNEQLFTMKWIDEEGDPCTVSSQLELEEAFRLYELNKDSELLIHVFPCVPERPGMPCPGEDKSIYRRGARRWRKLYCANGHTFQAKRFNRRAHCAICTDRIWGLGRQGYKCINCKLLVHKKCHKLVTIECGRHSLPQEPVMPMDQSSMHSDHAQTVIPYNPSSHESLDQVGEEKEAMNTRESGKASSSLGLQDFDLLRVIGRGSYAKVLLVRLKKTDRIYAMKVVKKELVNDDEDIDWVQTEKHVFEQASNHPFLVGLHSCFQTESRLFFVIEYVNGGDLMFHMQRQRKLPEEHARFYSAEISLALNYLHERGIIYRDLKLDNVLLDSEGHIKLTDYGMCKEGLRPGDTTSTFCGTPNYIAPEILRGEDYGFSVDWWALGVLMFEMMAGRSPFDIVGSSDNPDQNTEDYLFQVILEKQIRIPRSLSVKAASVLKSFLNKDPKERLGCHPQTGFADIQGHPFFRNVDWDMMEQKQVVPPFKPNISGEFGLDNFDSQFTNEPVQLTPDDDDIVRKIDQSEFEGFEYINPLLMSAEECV
# [16] = molecular target: T3, Protein kinase C iota type (Homo sapiens); conditions: at 10 µM
# [17] = molecular target: T4, Serine/threonine-protein kinase D1 (Homo sapiens) (UniProt Q15139); conditions: at 1 µM
# T4 sequence (whole entry): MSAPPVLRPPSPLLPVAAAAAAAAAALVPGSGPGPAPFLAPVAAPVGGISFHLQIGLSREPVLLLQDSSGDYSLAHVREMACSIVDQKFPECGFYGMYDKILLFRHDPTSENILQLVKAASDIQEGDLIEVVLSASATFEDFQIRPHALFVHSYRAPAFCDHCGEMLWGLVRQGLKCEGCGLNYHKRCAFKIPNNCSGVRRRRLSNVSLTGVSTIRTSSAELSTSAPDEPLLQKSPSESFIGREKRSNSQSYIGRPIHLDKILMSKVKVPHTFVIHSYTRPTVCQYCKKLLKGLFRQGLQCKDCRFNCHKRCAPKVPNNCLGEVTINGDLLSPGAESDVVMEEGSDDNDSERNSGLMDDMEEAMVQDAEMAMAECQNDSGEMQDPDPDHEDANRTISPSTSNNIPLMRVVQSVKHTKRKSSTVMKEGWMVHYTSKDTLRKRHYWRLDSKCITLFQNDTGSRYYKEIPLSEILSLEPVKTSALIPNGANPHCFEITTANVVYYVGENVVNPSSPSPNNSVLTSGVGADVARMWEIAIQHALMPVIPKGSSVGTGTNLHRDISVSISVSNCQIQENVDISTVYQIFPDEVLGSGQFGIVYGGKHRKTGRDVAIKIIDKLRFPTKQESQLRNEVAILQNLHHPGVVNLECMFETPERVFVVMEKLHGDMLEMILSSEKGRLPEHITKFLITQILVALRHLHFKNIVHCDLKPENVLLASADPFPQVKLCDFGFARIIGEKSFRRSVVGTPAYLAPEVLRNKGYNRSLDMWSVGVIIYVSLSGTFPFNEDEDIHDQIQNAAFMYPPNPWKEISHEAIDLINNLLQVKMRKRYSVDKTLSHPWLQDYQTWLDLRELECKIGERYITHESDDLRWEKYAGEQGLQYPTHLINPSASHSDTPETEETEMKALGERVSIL
# [18] = molecular target: T4, Serine/threonine-protein kinase D1 (Homo sapiens); conditions: at 10 µM
# [19] = molecular target: T5, Serine/threonine-protein kinase D2 (Homo sapiens) (UniProt Q9BZL6); conditions: at 1 µM
# T5 sequence (whole entry): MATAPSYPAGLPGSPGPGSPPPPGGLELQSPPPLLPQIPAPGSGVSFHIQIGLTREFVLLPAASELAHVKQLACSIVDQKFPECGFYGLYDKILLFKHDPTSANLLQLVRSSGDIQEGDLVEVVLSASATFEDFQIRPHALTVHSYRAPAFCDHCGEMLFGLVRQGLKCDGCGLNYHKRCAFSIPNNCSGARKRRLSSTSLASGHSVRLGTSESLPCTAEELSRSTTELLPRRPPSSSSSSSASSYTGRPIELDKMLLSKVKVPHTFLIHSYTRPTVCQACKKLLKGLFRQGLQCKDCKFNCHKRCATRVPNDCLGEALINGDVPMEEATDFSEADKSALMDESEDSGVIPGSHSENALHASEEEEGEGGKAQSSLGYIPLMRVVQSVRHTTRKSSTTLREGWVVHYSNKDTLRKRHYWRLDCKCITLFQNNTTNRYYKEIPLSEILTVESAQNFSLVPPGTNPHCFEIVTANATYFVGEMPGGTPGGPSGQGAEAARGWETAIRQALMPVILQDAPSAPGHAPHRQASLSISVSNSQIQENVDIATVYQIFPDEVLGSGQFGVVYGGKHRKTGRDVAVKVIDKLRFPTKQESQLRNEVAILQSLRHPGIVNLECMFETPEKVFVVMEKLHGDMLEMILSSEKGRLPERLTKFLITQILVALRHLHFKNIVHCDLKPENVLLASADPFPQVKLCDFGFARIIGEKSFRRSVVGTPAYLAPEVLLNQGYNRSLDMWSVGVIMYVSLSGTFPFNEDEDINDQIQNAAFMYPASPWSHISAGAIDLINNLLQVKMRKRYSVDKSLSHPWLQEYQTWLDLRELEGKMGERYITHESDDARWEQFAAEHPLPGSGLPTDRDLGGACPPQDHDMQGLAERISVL
# [20] = molecular target: T5, Serine/threonine-protein kinase D2 (Homo sapiens); conditions: at 10 µM
# Chain of Homeodomain-interacting protein kinase 3 (Homo sapiens) (Q9H422 whole entry, looked up): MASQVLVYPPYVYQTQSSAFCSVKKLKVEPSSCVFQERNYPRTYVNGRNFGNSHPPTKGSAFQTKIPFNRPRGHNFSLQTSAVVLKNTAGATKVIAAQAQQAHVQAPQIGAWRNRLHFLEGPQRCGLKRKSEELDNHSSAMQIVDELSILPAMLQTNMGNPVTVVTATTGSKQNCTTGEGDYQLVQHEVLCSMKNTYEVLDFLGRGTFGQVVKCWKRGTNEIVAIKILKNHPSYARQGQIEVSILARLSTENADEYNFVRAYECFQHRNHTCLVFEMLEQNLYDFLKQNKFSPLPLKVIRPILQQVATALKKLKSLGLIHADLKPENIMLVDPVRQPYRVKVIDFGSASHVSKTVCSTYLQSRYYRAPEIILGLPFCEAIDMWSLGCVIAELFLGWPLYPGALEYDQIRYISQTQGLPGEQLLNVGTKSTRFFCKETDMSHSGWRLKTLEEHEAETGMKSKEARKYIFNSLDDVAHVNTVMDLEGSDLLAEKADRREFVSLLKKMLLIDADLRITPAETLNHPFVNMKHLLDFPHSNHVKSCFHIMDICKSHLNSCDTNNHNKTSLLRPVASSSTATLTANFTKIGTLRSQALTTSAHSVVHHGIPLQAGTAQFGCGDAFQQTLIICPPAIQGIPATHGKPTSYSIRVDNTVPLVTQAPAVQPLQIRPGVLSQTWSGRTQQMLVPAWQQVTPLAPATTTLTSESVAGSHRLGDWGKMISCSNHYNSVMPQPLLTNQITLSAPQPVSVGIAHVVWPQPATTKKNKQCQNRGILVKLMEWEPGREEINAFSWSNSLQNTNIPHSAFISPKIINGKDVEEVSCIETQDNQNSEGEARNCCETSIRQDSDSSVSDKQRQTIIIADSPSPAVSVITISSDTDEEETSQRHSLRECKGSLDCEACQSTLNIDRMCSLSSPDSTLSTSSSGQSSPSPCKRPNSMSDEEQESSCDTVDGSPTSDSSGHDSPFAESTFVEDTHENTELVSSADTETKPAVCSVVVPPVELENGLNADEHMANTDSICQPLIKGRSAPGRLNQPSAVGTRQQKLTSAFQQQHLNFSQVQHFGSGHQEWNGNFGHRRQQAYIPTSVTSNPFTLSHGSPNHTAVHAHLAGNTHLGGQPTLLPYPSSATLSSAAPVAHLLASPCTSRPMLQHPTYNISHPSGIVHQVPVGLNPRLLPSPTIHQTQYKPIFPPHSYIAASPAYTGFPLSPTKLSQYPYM
compound,measurement,setting,value
Oc1c2ccccc2c2c3c(cccc13)N=N2,residual activity,[1],19%
same,residual activity,[2],10%
same,residual activity,[3],-1%
same,residual activity,[4],57%
same,residual activity,[5],27%
same,residual activity,[6],80%
same,residual activity,[7],83%
same,residual activity,[8],91%
same,residual activity,[9],105%
same,residual activity,[10],106%
same,residual activity,[11],86%
same,residual activity,[12],82%
same,residual activity,[13],90%
same,residual activity,[14],76%
same,residual activity,[15],117% (inactive)
same,residual activity,[16],107%
same,residual activity,[17],32%
same,residual activity,[18],-1%
same,residual activity,[19],92%
same,residual activity,[20],36%
O=c1c2ccccc2[nH]c(=S)n1CCN1CCC(=C(c2ccc(F)cc2)c2ccc(F)cc2)CC1,residual activity,[1],88%
same,residual activity,[2],84%
same,residual activity,[3],52%
same,residual activity,[4],73%
same,residual activity,[5],38%
same,residual activity,[6],101%
same,residual activity,[7],101%
same,residual activity,[8],119%
same,residual activity,[9],104%
same,residual activity,[10],94%
same,residual activity,[11],106%
same,residual activity,[12],83%
same,residual activity,[13],110%
same,residual activity,[14],109%
same,residual activity,[15],109% (inactive)
same,residual activity,[16],81%
same,residual activity,[17],113%
same,residual activity,[18],84%
same,residual activity,[19],100%
O=C1NC(=O)c2cc(Nc3ccc(F)cc3)c(Nc3ccc(F)cc3)cc21,residual activity,[1],99%
same,residual activity,[2],103%
same,residual activity,[3],41%
same,residual activity,[4],63%
same,residual activity,[5],21%
same,residual activity,[6],87%
same,residual activity,[7],49%
same,residual activity,[8],102%
same,residual activity,[9],108%
same,residual activity,[10],101%
same,residual activity,[11],91%
same,residual activity,[12],80%
same,residual activity,[13],87%
same,residual activity,[14],62%
same,residual activity,[15],91% (inactive)
same,residual activity,[16],106%
same,residual activity,[17],94%
same,residual activity,[18],72%
same,residual activity,[19],101%
same,residual activity,[20],89%
CCN(CC)CCCCN1c2ccccc2Oc2ccc(Cl)cc21,residual activity,[1],99%
same,residual activity,[2],81%
same,residual activity,[3],36%
same,residual activity,[4],101%
same,residual activity,[5],103%
same,residual activity,[6],109%
same,residual activity,[7],112%
same,residual activity,[8],136%
same,residual activity,[9],90%
same,residual activity,[10],112%
same,residual activity,[11],118%
same,residual activity,[12],98%
same,residual activity,[13],123%
same,residual activity,[14],90%
same,residual activity,[15],94% (inactive)
same,residual activity,[16],89%
same,residual activity,[17],92%
same,residual activity,[18],95%
same,residual activity,[19],97%
same,residual activity,[20],109%
O=C1NC(=O)/C(=C\c2ccc3nccnc3c2)S1,residual activity,[1],7%
same,residual activity,[2],27%
same,residual activity,[3],3%
same,residual activity,[4],76%
same,residual activity,[5],57%
same,residual activity,[6],105%
same,residual activity,[7],90%
same,residual activity,[8],147%
same,residual activity,[9],114%
same,residual activity,[10],108%
same,residual activity,[11],103%
same,residual activity,[12],78%
same,residual activity,[13],102%
same,residual activity,[14],81%
same,residual activity,[15],89% (inactive)
same,residual activity,[16],88%
same,residual activity,[17],103%
same,residual activity,[18],88%
same,residual activity,[19],108%
same,residual activity,[20],96%
O=C1Nc2cc(Br)ccc2/C1=C1/Nc2ccccc2/C1=N\O,residual activity,[1],88%
same,residual activity,[2],68%
same,residual activity,[3],49%
same,residual activity,[4],6%
same,residual activity,[5],1%
same,residual activity,[6],1%
same,residual activity,[7],2%
same,residual activity,[8],112%
same,residual activity,[9],127%
same,residual activity,[10],99%
same,residual activity,[11],76%
same,residual activity,[12],74%
same,residual activity,[13],87%
same,residual activity,[14],75%
same,residual activity,[15],110% (inactive)
same,residual activity,[16],112%
same,residual activity,[17],90%
same,residual activity,[18],100%
same,residual activity,[19],101%
same,residual activity,[20],95%
